PubChem BioAssay AID1159580 (chemical genetic matrix, 2015)
Values joined by “and” are separate entries in the source; they are usually repeats but may differ in a detail not shown here. Equal entries are not always repeated. Among all 5,500 compounds or so, about 2,000 (36%) were called active. Another 18% or so got no clear call; they are omitted. Cut-off read from the data, not from the text of the source: active = normalized growth mostly below about 0.91 (no sharp cut-off); inconclusive = no clear call, values can overlap the other calls; inactive = mostly above about 0.92. This is one part of the list.

Experiment: chemical genetic growth profiling, strain panel (AID 1159580);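 note: tested at 20 µM; growth read once vehicle control cultures reached saturation at 30 °C; 1 = growth at the plate median or of vehicle wells; lower values mean less growth of the strain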
Conditions: growth OD

Measured: normalized growth

NNc1nncc2ccccc12
inactive: S. cerevisiae deletion strains, locus YJR066W, strain TOR1, stronger effect = lower value 0.919 | S. cerevisiae deletion strains, locus YJR075W, strain HOC1, stronger effect = lower value 0.996 | S. cerevisiae deletion strains, locus YKL009W, strain mrt4, stronger effect = lower value 0.96 | S. cerevisiae deletion strains, locus YKL068W, stronger effect = lower value 0.997 | S. cerevisiae deletion strains, locus YKL085W, strain MDH1 (second series), stronger effect = lower value 0.989 | S. cerevisiae deletion strains, locus YKL085W, strain MDH1, stronger effect = lower value 0.989 | S. cerevisiae deletion strains, locus YKL160W, strain elf1, stronger effect = lower value 0.995 | S. cerevisiae deletion strains, locus YKL190W, strain CNB1, stronger effect = lower value 1 | S. cerevisiae deletion strains, locus YKR001C, strain vps1, stronger effect = lower value 1 | S. cerevisiae deletion strains, locus YKR026C, strain gcn3, stronger effect = lower value 0.998 | S. cerevisiae deletion strains, locus YKR091W, strain srl3, stronger effect = lower value 0.997 | S. cerevisiae deletion strains, locus YLL001W, strain dnm1, stronger effect = lower value 0.979 | S. cerevisiae deletion strains, locus YLL026W, stronger effect = lower value 1 | S. cerevisiae deletion strains, locus YLL041C, strain sdh2, stronger effect = lower value 0.994 | S. cerevisiae deletion strains, locus YLR027C, strain aat2, stronger effect = lower value 1 | S. cerevisiae deletion strains, locus YLR039C, strain RIC1, stronger effect = lower value 0.989 | S. cerevisiae deletion strains, locus YLR058C, strain SHM2, stronger effect = lower value 1.01 | S. cerevisiae deletion strains, locus YLR102C, strain apc9, stronger effect = lower value 0.991 | S. cerevisiae deletion strains, locus YLR113W, strain HOG1, stronger effect = lower value 1.06 | S. cerevisiae deletion strains, locus YLR221C, strain rsa3, stronger effect = lower value 0.969 | S. cerevisiae deletion strains, locus YLR258W, strain gsy2, stronger effect = lower value 0.991 | S. cerevisiae deletion strains, locus YLR262C, strain YPT6 (second series), stronger effect = lower value 1 | S. cerevisiae deletion strains, locus YLR262C, strain YPT6, stronger effect = lower value 1.07 | S. cerevisiae deletion strains, locus YLR268W, strain sec22, stronger effect = lower value 0.954 | S. cerevisiae deletion strains, locus YLR320W, strain mms22, stronger effect = lower value 0.991 | S. cerevisiae deletion strains, locus YLR330W, strain CHS5, stronger effect = lower value 1.01 | S. cerevisiae deletion strains, locus YLR342W, strain FKS1 (second series), stronger effect = lower value 0.934 | S. cerevisiae deletion strains, locus YLR342W, strain FKS1, stronger effect = lower value 1.01 | S. cerevisiae deletion strains, locus YLR357W, strain rsc2, stronger effect = lower value 0.981 | S. cerevisiae deletion strains, locus YLR370C, strain arc18, stronger effect = lower value 0.977 | S. cerevisiae deletion strains, locus YLR371W, strain rom2, stronger effect = lower value 0.989 | S. cerevisiae deletion strains, locus YLR384C, strain iki3, stronger effect = lower value 0.985 | S. cerevisiae deletion strains, locus YLR418C, strain cdc73, stronger effect = lower value 0.96 | S. cerevisiae deletion strains, locus YML016C, strain PPZ1, stronger effect = lower value 0.995 | S. cerevisiae deletion strains, locus YML032C, strain rad52, stronger effect = lower value 0.985 | S. cerevisiae deletion strains, locus YML120C, strain ndi1, stronger effect = lower value 0.981 | S. cerevisiae deletion strains, locus YML124C, strain tub3, stronger effect = lower value 0.996 | S. cerevisiae deletion strains, locus YMR058W, strain fet3, stronger effect = lower value 0.996 | S. cerevisiae deletion strains, locus YMR078C, strain ctf18, stronger effect = lower value 0.993 | S. cerevisiae deletion strains, locus YMR125W, strain sto1, stronger effect = lower value 1.01 | S. cerevisiae deletion strains, locus YMR129W, stronger effect = lower value 0.996 | S. cerevisiae deletion strains, locus YMR205C, strain PFK2, stronger effect = lower value 0.998 | S. cerevisiae deletion strains, locus YMR223W, strain ubp8, stronger effect = lower value 0.975 | S. cerevisiae deletion strains, locus YMR231W, strain pep5, stronger effect = lower value 0.995 | S. cerevisiae deletion strains, locus YMR263W, strain SAP30, stronger effect = lower value 1 | S. cerevisiae deletion strains, locus YMR307W, strain GAS1, stronger effect = lower value 1.02 and 0.998 | S. cerevisiae deletion strains, locus YNL067W, strain RPL9B, stronger effect = lower value 1.01 | S. cerevisiae deletion strains, locus YNL071W, strain lat1, stronger effect = lower value 1.01 | S. cerevisiae deletion strains, locus YNL153C, strain GIM3, stronger effect = lower value 0.986 and 0.997 | S. cerevisiae deletion strains, locus YNL175C, strain NOP13, stronger effect = lower value 1.01 | S. cerevisiae deletion strains, locus YNL183C, strain NPR1, stronger effect = lower value 0.945 | S. cerevisiae deletion strains, locus YNL197C, strain WHI3, stronger effect = lower value 1.01 | S. cerevisiae deletion strains, locus YNL209W, strain ssb2, stronger effect = lower value 0.99 | S. cerevisiae deletion strains, locus YNL224C, strain SQS1, stronger effect = lower value 1.03 | S. cerevisiae deletion strains, locus YNL233W, strain BNI4, stronger effect = lower value 0.997 | S. cerevisiae deletion strains, locus YNL248C, strain rpa49, stronger effect = lower value 1.03 | S. cerevisiae deletion strains, locus YNL250W, strain rad50, stronger effect = lower value 0.988 | S. cerevisiae deletion strains, locus YNL271C, strain bni1, stronger effect = lower value 0.993 | S. cerevisiae deletion strains, locus YNL298W, strain CLA4, stronger effect = lower value 0.986 | S. cerevisiae deletion strains, locus YNL307C, strain MCK1, stronger effect = lower value 0.991 | S. cerevisiae deletion strains, locus YNL322C, strain KRE1 (second series), stronger effect = lower value 0.98 | S. cerevisiae deletion strains, locus YNR049C, strain mso1, stronger effect = lower value 0.999 | S. cerevisiae deletion strains, locus YNR052C, strain pop2, stronger effect = lower value 0.985 | S. cerevisiae deletion strains, locus YOL012C, strain htz1 1.31 | S. cerevisiae deletion strains, locus YOL147C, strain pex11, stronger effect = lower value 1 | S. cerevisiae deletion strains, locus YOR001W, strain rrp6, stronger effect = lower value 0.995 | S. cerevisiae deletion strains, locus YOR061W, strain CKA2, stronger effect = lower value 1.01 | S. cerevisiae deletion strains, locus YOR069W, strain VPS5, stronger effect = lower value 1 | S. cerevisiae deletion strains, locus YOR070C, strain gyp1, stronger effect = lower value 0.998 | S. cerevisiae deletion strains, locus YOR080W, strain dia2, stronger effect = lower value 0.997 | S. cerevisiae deletion strains, locus YOR083W, strain WHI5 (second series), stronger effect = lower value 1.03 | S. cerevisiae deletion strains, locus YOR083W, strain WHI5, stronger effect = lower value 1.01 | S. cerevisiae deletion strains, locus YOR106W, strain vam3, stronger effect = lower value 1 | S. cerevisiae deletion strains, locus YOR136W, strain idh2, stronger effect = lower value 0.988 | S. cerevisiae deletion strains, locus YOR144C, strain elg1, stronger effect = lower value 1 | S. cerevisiae deletion strains, locus YOR184W, strain ser1, stronger effect = lower value 0.958 | S. cerevisiae deletion strains, locus YOR231W, strain MKK1, stronger effect = lower value 1.02 | S. cerevisiae deletion strains, locus YOR265W, strain rbl2, stronger effect = lower value 0.989 | S. cerevisiae deletion strains, locus YOR270C, strain vph1, stronger effect = lower value 0.996 | S. cerevisiae deletion strains, locus YOR290C, strain snf2, stronger effect = lower value 0.942 | S. cerevisiae deletion strains, locus YOR316C, strain cot1, stronger effect = lower value 1 | S. cerevisiae deletion strains, locus YPL051W, strain arl3, stronger effect = lower value 1 | S. cerevisiae deletion strains, locus YPL055C, strain LGE1, stronger effect = lower value 1 | S. cerevisiae deletion strains, locus YPL078C, strain atp4, stronger effect = lower value 0.991 | S. cerevisiae deletion strains, locus YPL106C, strain sse1, stronger effect = lower value 0.941 | S. cerevisiae deletion strains, locus YPL240C, strain hsp82, stronger effect = lower value 0.987 | S. cerevisiae deletion strains, locus YPL241C, strain CIN2, stronger effect = lower value 0.998 | S. cerevisiae deletion strains, locus YPL256C, strain CLN2, stronger effect = lower value 1.04 | S. cerevisiae deletion strains, locus YPR119W, strain clb2, stronger effect = lower value 1 | S. cerevisiae deletion strains, locus YPR141C, strain kar3, stronger effect = lower value 1.01 | S. cerevisiae deletion strains, locus YPR163C, strain tif3, stronger effect = lower value 1.01 | S. cerevisiae deletion strains, locus YPR167C, strain met16, stronger effect = lower value 0.995 | S. cerevisiae deletion strains, strain wtn01, stronger effect = lower value 0.965 | S. cerevisiae strains, strain wild type, stronger effect = lower value 1.01
